Only some compounds are listed: those with a hit (about 2.7% of all), similar ones and a draw of the others.
IP6K1 inhibitor: IP6K1 kinase inhibition | Q92551 | IP6K1 kinase, ADP-Glo luminescence, 2 h; hits give low values | hit rate 0.81% among 140,000 | activity change, % (series mostly up to about 58 µM); in the data active = activity change below about -25%; note: % is set by controls: 0 for no effect and ±100 for the full control effect
Target sequence (Q92551 whole entry, looked up): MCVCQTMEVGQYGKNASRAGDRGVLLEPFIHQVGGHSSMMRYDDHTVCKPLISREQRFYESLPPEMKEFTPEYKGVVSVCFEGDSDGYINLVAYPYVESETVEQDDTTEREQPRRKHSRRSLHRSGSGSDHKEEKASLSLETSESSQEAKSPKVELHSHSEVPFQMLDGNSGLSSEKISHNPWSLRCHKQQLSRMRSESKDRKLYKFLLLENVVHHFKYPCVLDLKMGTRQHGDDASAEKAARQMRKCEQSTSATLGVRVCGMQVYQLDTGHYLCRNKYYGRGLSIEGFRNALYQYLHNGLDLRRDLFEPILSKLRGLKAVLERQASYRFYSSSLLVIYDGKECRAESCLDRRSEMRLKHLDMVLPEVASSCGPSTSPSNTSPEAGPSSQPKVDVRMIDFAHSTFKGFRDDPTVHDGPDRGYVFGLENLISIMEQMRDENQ
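ADP-Glo luminescence measures ADP made by human IP6K1 during a 2 h RT reaction with ATP/IP6 (mix at 1.3 mM/130 uM); top library doses 57.5 and 19.1 uM final.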
KDM5B inh: inhibitors of human KDM5B histone demethylase | KDM5B demethylase, FDH-coupled NADH fluorescence (FDH is formaldehyde dehydrogenase) | Potency, µM (highest dose often 57.7 µM), actives largely listed as inhibitors | hit rate 2.6% among 220,000; active = well fitted inhibition curve with a large enough effect; inconclusive = small, poorly fitted or top-dose-only effect; inactive = no such curve, though single readings can be large or run the other way; note: potency is the fitted concentration of half-maximal effect; 0% is about no effect; nearly all actives have a fitted effect of over 70% in size
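Here, H3K4me3 peptide (12.5 µM in substrate mix) is demethylated by KDM5BΔAP, 200 nM final, after 10 min compound exposure. Formaldehyde product is coupled through FDH (0.25 U/mL in mix) to NADH fluorescence; 30-min ΔRFU feeds dose-response curves.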
Active calls of the source: *; i = inactive; u = inconclusive; x = not tested or not shown.

SMILES	IP6K1 inhibitor	KDM5B inh
CCc1ccc(OC(=O)CSc2nnc(-c3ccc4c(c3)OCO4)o2)cc1	-1	u
COc1ccccc1CC(=O)N[C@@H]1CN(c2ncccn2)C[C@H]1CN(C)C	12	22µM*
Cc1cccc(-c2nc3cnccn3c2NCCC(=O)NCc2ccc(F)c(Cl)c2)c1	19	28µM*
CC(C)(C)OC(=O)N1CCC(c2c(C(=O)N3CCN(c4ccc(Cl)cc4)CC3)cnn2-c2ccc(F)cc2F)CC1	-11	i
COc1ccc(-c2ccnc(N[C@H]3CO[C@H]4[C@@H]3OC[C@@H]4NC(=O)CCCC(=O)O)n2)cc1	-3	32µM*
Cc1cccc(NC(=O)[C@@H]2COCC(=O)N2Cc2ccc(F)cc2)c1	-13	x
CCCN1CCC2(CCN([S+](=O)([O-])c3c(C)noc3C)CC2)Oc2ccccc21	-7	i
CC(C)c1cc(C(=O)N2CCN(c3ncccc3C#N)CC2)n(C)n1	20	32µM*
COc1ccccc1-c1nc(C(=O)N2CCOCC2)n2ccncc12	-7	100µM*
CN(CCc1ccccc1)CCN1CC2(CCN(c3ncccc3C#N)CC2)OC1=O	-12	32µM*
COC(=O)c1ccc2nc(CO[C@H]3CN(Cc4ccc(Cl)cc4)C[C@H]3F)[nH]c2c1	5	i
O=c1cc2c(nn1Cc1ccc(OC(F)(F)F)cc1)CCCCC2	8	i
Cc1cccc(CNC(=O)c2cc(NC(=O)C(C)C)cc3nc(C)ccc23)c1	14	13µM*
c1ccc(CNc2ncncc2-c2nc(-c3ccccc3)no2)cc1	-9	u
COC(=O)[C@@H]1Cc2c([nH]c3ccccc23)[C@H]2C[C@@H](NCc3cccs3)C[C@@H](c3ccccc3F)N21	-14	u
Fc1ccc(-c2ccnc3nc(C4CCCO4)nn23)cc1 (configuration not stated)	9	u
CC(C)Oc1ccc2c(NC(=O)C3CCOC3)nn(Cc3ccccc3)c2c1 (configuration not stated)	5	i
O=C(Cc1c[nH]c2ncc(-c3cccc(F)c3)cc12)NCc1cccnc1	-3	u
Cc1cccc(C(=O)NCc2nnc3cc(-c4nc(C(C)C)no4)ccn23)c1	15	28µM*
COc1ccc(C(C)=O)cc1COC(=O)COc1cccc(Br)c1	x	i
O=C1Nc2ccc(-c3ccsc3)cc2C(=O)N2C[C@@H](NS(=O)(=O)c3ccc(F)cc3)C[C@@H]12	-5	u
CC(C)c1ccc(C#N)c(N2CC[C@H](N3CCOCC3)[C@H](CCCO)C2)n1	3	28µM*
CCn1nc(C(=O)NCc2ccccc2F)c2ccccc2c1=O	x	i
Cc1noc(C)c1-c1cc2c(cc(C)n2C)c(-c2cccnc2)n1	-22	35µM*
Cc1ccc(-c2ccc3nnc(CNC(=O)c4ccccc4C)n3n2)cc1C	-1	28µM*
SMILES	IP6K1 inhibitor	KDM5B inh
CC(=O)N1CCCC(c2nnc3n2CCNC3)C1 (configuration not stated)	5	79µM*
Cc1cccc(CN(C)C(=O)c2cc(-c3cnc(C)nc3)nc3cc(F)ccc23)n1	5	u
O=C1CCN(CC(O)COc2ccccc2)c2ccccc2CN1C1CCCC1 (configuration not stated)	11	x
c1ccc(COC2CCN(c3nccc(-c4cccnc4)n3)CC2)nc1	10	u
O=C(Nc1ccc(F)cc1)c1cc2n(n1)CC(c1ccc(Br)cc1)OC2 (configuration not stated)	27	u
Cc1ccc(-c2c(C(=O)NCCc3ccc(Cl)cc3)nc3sccn23)cc1	11	x
O=C(NC1CC1)C12CC3CC(CC(C3)C1)C2	x	i
O=C(O)CCCNC(=O)c1cc(-c2ccccc2)nc2ccccc12	x	i
COC(CNc1nc2c(c(=O)n(C)c(=O)n2C)n1Cc1ccc(F)cc1)OC	x	i
CC(=O)N1CCC2(C1)N=C(c1ccccn1)C(=O)N2 (configuration not stated)	-2	u
Cc1nn(CC(=O)NCc2ccc(Cl)cc2)c(=O)c2cc3sccc3n12	-9	i
Cc1cccc(-c2nc3cnccn3c2NCCC(=O)N2CCCCC2)c1	6	28µM*
O=c1c2nc(-c3cccc(C(F)(F)F)c3)ccc2ncn1Cc1ccccn1	-9	u
COc1ccccc1-c1cccc(C(=O)N2CCC[C@H]2C(=O)NCc2cccs2)c1	-10	x
Cn1cc(-c2cnc3[nH]cc(CC(=O)Nc4cccc(F)c4)c3c2)cn1	-16	28µM*
Cc1onc(-c2ccccc2)c1-c1ccc(S(N)(=O)=O)cc1	13	x
COc1ccc(OC)c(CCNC(=O)c2ccc(N3C(=O)CCS3(=O)=O)cc2)c1	x	i
COCc1cccc(-c2n[nH]c3c2CC(=O)N(CC2CC2)C3)c1	2	i
Brc1ccc(-c2noc(-c3ccncc3)n2)o1	x	i
O=C(Cn1ccn2nc(-c3ccccc3)c(CO)c2c1=O)Nc1ccc(Br)cc1	14	u
COc1ccc(-c2cccc(C(=O)NCCCc3ccccc3)c2)nn1	6	x
CC1CCN(c2ccc(NC(=O)c3cccc(Cl)c3)cc2C(=O)O)CC1	-17	u
Cc1ccc(CC(=O)NCc2nnc3c(-c4nc(C(C)C)no4)cccn23)cc1	13	u
COc1cc(F)ccc1-c1ccc2ncn(C3CC3)c(=O)c2n1	12	32µM*
CCOC(=O)c1noc2ncn(Cc3nc(-c4cccc(OC)c4OC)oc3C)c(=O)c12	x	i
SMILES	IP6K1 inhibitor	KDM5B inh
Cc1cc(F)ccc1S(=O)(=O)N(Cc1cnn(C)c1)C(C)C	x	i
O=C1CC2(CCN(C(=O)c3cnc4ccccn4c3=O)C2)C(=O)N1 (configuration not stated)	7	u
O=C(Nc1ccc(Cl)nc1)c1cnn2ncccc12	12	40µM*
COc1ccc(C(=O)Nc2ccc(-c3nnc4n3CCCC4)cc2)cn1	-6	i
Cc1ccc(C(=O)N2CCN(c3nnc4cccc(C)n34)CC2)cc1C	18	25µM*
COc1ccccc1-c1cccc(CN2CCC(N[S+](=O)([O-])c3ccccc3)CC2)c1	3	x
CCCCn1c(=O)[nH]c(=O)c2c1nc(-c1cccc(OCC)c1OC)n2CCOC	x	i
COc1ncccc1-c1nccc2c(=O)cc(-c3cccnc3)oc12	-12	35µM*
CCN(Cc1noc(CC(C)C)n1)C(=O)c1cnc(-c2ccccn2)[nH]c1=O	9	7.9µM*
N#Cc1ccc(NCc2cccc(NC(=O)C3CC3)c2)nc1	x	i
COc1ccc(/C=C/c2ccc3c(c2)C(=O)N2CC[C@H](NC(=O)CCC(=O)O)[C@H]2C(=O)N3)cc1	7	28µM*
COC(=O)N1CCN(c2nccc(Nc3ccccc3OC)n2)CC1	4	x
Cn1ncc2c(C(=O)NCc3cccc(Cl)c3)cc(C(C)(C)C)nc21	-3	x
O=C(c1ccc(-c2ncc3cnc(-c4ccccc4)cn23)cc1)N1CCc2cccnc21	-4	32µM*
CN(C)CCCOC(=O)COc1ccccc1	x	i
O=C(Nc1ccccc1)c1ccc2c(c1)OCCN(c1ccccc1)C2	1	28µM*
Cc1[nH]c(-c2ccccc2)nc1C(=O)N1CCn2nc(CCC(=O)O)cc2C1	5	i
